Test results published in PubChem BioAssay (NCATS).
Records with an inconclusive call do not appear. The source made the active and inactive calls. Calls come from the whole dose curve; as a rule, active = well fitted curve in the direction sought with a large enough effect; inconclusive = small, poorly fitted or top-dose-only effect, or another doubt; inactive = no such curve, though single readings can be large; an effect the other way counts as inactive or inconclusive.

How the values were obtained:
[1] = qHTS of pediatric cancer cell lines to identify multiple opportunities for drug repurposing: Primary screen for Rh18 cells (AID 1347102); note: nearly all actives have a fitted effect of over 65% in size; note: potency is the fitted concentration of half-maximal effect
Outline: (§1)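 Cells (500-1,000/well) rested 5 h, then received compounds for 48 h; metabolically active cells were measured by CellTiter-Glo luminescence. Final concentrations spanned up to 46 µM (MIPE, 11-point) or 0.59 nM-46 µM (NPC, 8-point) in primary screens, 11-point in follow-ups.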

[2] = qHTS of pediatric cancer cell lines to identify multiple opportunities for drug repurposing: Primary screen for RD cells (AID 1347104); note: potency is the fitted concentration of half-maximal effect; nearly all actives have a fitted effect of over 55% in size
Outline: (§2)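 Plated cells (500-1,000 per well, growth media) were allowed to settle for 5 hours, treated with compound dilutions for 48 hours, then lysed with CellTiter-Glo for 15 min at room temperature before luminescence reading.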

[3] = qHTS of pediatric cancer cell lines to identify multiple opportunities for drug repurposing: Primary screen for Rh30 cells (AID 1347107); note: nearly all actives have a fitted effect of over 75% in size; note: potency is the fitted concentration of half-maximal effect
Outline: as §1

[4] = qHTS of pediatric cancer cell lines to identify multiple opportunities for drug repurposing: Primary screen for MG 63 (6-TG R) cells (AID 1347105); note: nearly all actives have a fitted effect of over 50% in size; note: potency is the fitted concentration of half-maximal effect
Outline: as §2

[5] = qHTS of pediatric cancer cell lines to identify multiple opportunities for drug repurposing: Primary screen for Rh41 cells (AID 1347108); note: potency is the fitted concentration of half-maximal effect; nearly all actives have a fitted effect of over 70% in size
Outline: as §2

[6] = qHTS of pediatric cancer cell lines to identify multiple opportunities for drug repurposing: Primary screen for control Hh wild type fibroblast cells (AID 1347106); note: nearly all actives have a fitted effect of over 55% in size; note: potency is the fitted concentration of half-maximal effect;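 for activity change, negative = cytotoxic: a drop in luminescence marks cytotoxicity and a rise apparent proliferation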
Outline: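 Viability after 48 h compound treatment at 37C, 500-1,000 cells/well, read as ATP luminescence with CellTiter-Glo. Primary screens used 11-point (MIPE, 0.78 nM-46 µM) or 8-point (NPC, 0.59 nM-46 µM) final concentrations; follow-up screens used 11-point dilutions.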

[7] = qHTS of pediatric cancer cell lines to identify multiple opportunities for drug repurposing: Primary screen for OHS-50 cells (AID 1347103); note: nearly all actives have a fitted effect of over 40% in size; note: potency is the fitted concentration of half-maximal effect
Outline: as §1

[8] = qHTS of pediatric cancer cell lines to identify multiple opportunities for drug repurposing: Confirmatory screen for NB1643 cells (AID 1347109); note: potency is the fitted concentration of half-maximal effect; nearly all actives have a fitted effect of over 45% in size
Outline: as §1

[9] = qHTS of pediatric cancer cell lines to identify multiple opportunities for drug repurposing: Confirmatory screen for A673 cells (AID 1347110);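 note: potency is the fitted concentration of half-maximal effect; cells exposed to compound for 48 h before the viability read; nearly all actives have a fitted effect of over 65% in size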
Outline: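 A673 cells at 500-1,000 cells/well were dosed 5 h after plating, in dilution series up to 46 uM final; primary runs used 8 or 11 points and confirmatory runs used 11 points. Viability was read by CellTiter-Glo luminescence after 48 h, against DMSO and 2.3 uM bortezomib controls.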

[10] = qHTS of pediatric cancer cell lines to identify multiple opportunities for drug repurposing: Confirmatory screen for SK-N-MC cells (AID 1347111);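 note: potency is the fitted concentration of half-maximal effect; cells exposed to compound for 48 h before the readout; nearly all actives have a fitted effect of over 70% in size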
Outline: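 Seed 500-1,000 cells/well; rest 5 h at 37 degrees C. Pin-transfer compounds, 11-point titration. Incubate 48 h. Add CellTiter-Glo, 15 min RT, read luminescence.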

[11] = qHTS of pediatric cancer cell lines to identify multiple opportunities for drug repurposing: Confirmatory screen for BT-12 cells (AID 1347112); note: potency is the fitted concentration of half-maximal effect; nearly all actives have a fitted effect of over 55% in size
Outline: as §1

[12] = qHTS of pediatric cancer cell lines to identify multiple opportunities for drug repurposing: Confirmatory screen for LAN-5 cells (AID 1347113); note: potency is the fitted concentration of half-maximal effect; nearly all actives have a fitted effect of over 65% in size
Outline: as §1

[13] = qHTS of pediatric cancer cell lines to identify multiple opportunities for drug repurposing: Confirmatory screen for BT-37 cells (AID 1347117); details: BT-37 pediatric cancer cells, viability; activity change, negative = cytotoxic: at 45.9 µM (top of the series); note: potency is the fitted concentration of half-maximal effect; nearly all actives have a fitted effect of over 55% in size
Outline: as §1

[14] = qHTS of pediatric cancer cell lines to identify multiple opportunities for drug repurposing: Confirmatory screen for control Hh wild type fibroblast cells (AID 1347121); note: nearly all actives have a fitted effect of over 70% in size
Outline: as §1

[15] = qHTS of pediatric cancer cell lines to identify multiple opportunities for drug repurposing: Confirmatory screen for TC32 cells (AID 1347118);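 note: potency is the fitted concentration of half-maximal effect; cells exposed to compound for 48 h before the read; nearly all actives have a fitted effect of over 65% in size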
Outline: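 Luminescent ATP read-out (CellTiter-Glo) of metabolically active TC32 cells after 48 h exposure. Concentration-response curves came from 11-point (MIPE, 0.78 nM–46 µM) or 8-point (NPC, 0.59 nM–46 µM) primary titrations; follow-up used 11 points.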

[16] = qHTS of pediatric cancer cell lines to identify multiple opportunities for drug repurposing: Confirmatory screen for SJ-GBM2 cells (AID 1347116); note: potency is the fitted concentration of half-maximal effect; nearly all actives have a fitted effect of over 60% in size
Outline: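 Viability measured as metabolically active cells via CellTiter-Glo luminescence following 48 hours of compound exposure, 11-point dilutions in confirmatory testing. 500-1,000 cells/well plated 5 hours before dosing; controls were DMSO and 2.3 µM bortezomib.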

Measured: Potency

C=CCNc1c(O)cc2c(O)c1C[C@@H](C)C[C@H](OC)[C@@H](O)[C@@H](C)C=C(C)[C@H](OC(N)=O)[C@@H](OC)C=CC=C(C)C(=O)N2
active: [1] 0.935 µM | [2] 0.264 µM
inactive: [3]

CCNC(=O)Nc1ccc(-c2nc3c(c(N4CCOC[C@H]4C)n2)CCN(C2COC2)C3)cc1
active: [2] 1.05 µM | [4] 0.743 µM | [5] 1.48 µM

c1cc(N[C@@H]2CCNC2)nc(-c2cnc3ccc(-c4cn[nH]c4)cn23)c1
active: [1] 20.9 µM | [2] 16.6 µM | [6] 23.5 µM | [5] 16.6 µM
inactive: [3]

COC(=O)C1C2CC3c4[nH]c5cc(OC)ccc5c4CCN3CC2CC(OC(=O)c2cc(OC)c(OC)c(OC)c2)C1OC (stereo unspecified)
inactive: [4] | [6] | [14]
active: [7] 27.3 µM | [8] 5.22 µM | [9] 3.29 µM | [10] 0.369 µM | [11] 2.61 µM | [12] 14.7 µM | [13] 1.47 µM

CCc1nc(-c2cccc(C)c2)c(-c2ccnc(NC(=O)c3ccccc3)c2)s1
inactive: [1] | [6]

COc1cc(C(C)C)c(Oc2cnc(NC(CO)CO)nc2N)cc1I
inactive: [6]

C[C@H](NC(=O)C(C#N)=Cc1cccc(Br)n1)c1ccccc1
active: [7] 19.3 µM | [2] 33.2 µM | [3] 23.5 µM | [5] 23.5 µM
inactive: [6]

Cn1cc(-c2cnn3c(N)c(Br)c([C@H]4CCCNC4)nc23)cn1
active: [7] 0.385 µM | [2] 1.05 µM | [8] 1.85 µM | [9] 14.7 µM | [10] 0.827 µM | [12] 5.85 µM | [13] 3.69 µM | [15] 5.85 µM
inactive: [3] | [14]

COc1cc2ncnc(Nc3cccc(Br)c3)c2cc1OC
inactive: [6] | [3] | [14]
active: [7] 15.3 µM | [2] 0.935 µM | [8] 18.5 µM | [9] 14.7 µM | [10] 11.7 µM | [12] 16.5 µM | [16] 3.69 µM | [13] 18.5 µM | [15] 9.27 µM

COc1ccc([C@@H]2CNC(=O)C2)cc1OC1CCCC1
active: [2] 3.32 µM | [4] 5.9 µM | [5] 3.72 µM
inactive: [7]

C#C[C@]1(O)CC[C@@H]2[C@@H]3CCc4cc(O)ccc4[C@H]3CC[C@@]21C
inactive: [6]
active: [7] 30.6 µM | [2] 18.7 µM | [4] 23.5 µM

C[C@]12CC[C@@H]3c4ccc(O)cc4CC[C@H]3[C@H]1CC[C@H]2O
active: [7] 24.3 µM | [2] 10.5 µM
